Source: PubChem
SMN2 splice enh – increases expression of the SMN2 splice variant | HEK293 SMN2-luciferase splicing reporter, luminescence, 30-36 h | Potency, µM (top dose mostly 46.1 µM), for inactives: top-dose activity change, positive = activation, actives largely listed as activators | 2.8% of 210,000 active | AID 1458; further: % of control where 0% means no effect; nearly all actives have a fitted effect of over 55% in size
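qHTS luciferase splicing reporter: luminescence rises when SMN2 exon 7 is included in transfected HEK293 cells. Compound exposure lasted 30-36 h at 37C, with 4.5 mM final sodium butyrate as control, followed by a ONE-Glo read.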
Rab9 promoter act – Rab9 promoter activation. 2.8% of 320,000 active. Potency, µM (highest dose often 9.22 µM), for inactives: at the top dose activation, negative = inhibition, hits mostly activators. Huh7 Rab9 promoter-luciferase reporter, luminescence, 24 h; further: % of control where 0% means no effect; nearly all actives have a fitted effect of over 60% in size
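Using Huh7 cells stably transfected with Rab9 promoter–luciferase, compounds were incubated 24 h at 37 °C, 5% CO2; luciferase luminescence was read 10 min after reagent addition.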
ELG1 genotoxic – inducers of genotoxicity in HEK293T ELG1-luciferase cells. HEK293T ELG1-luciferase reporter, luminescence, 16 h. Potency, µM (doses to about 46 µM), for inactives: at the top dose activity change, positive = activation, hits mostly activators. 1.3% of 330,000 active; further: % of control where 0% means no effect; nearly all actives have a fitted effect of over 60% in size
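DMSO vehicle served as control against compound-treated ELG1-luciferase HEK293T cells; exposure lasted 16 hr at 37 °C and 5% CO2, followed by ONE-Glo luminescence detection after 30 min.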
Luc counter – blocks Kinase-Glo luciferase, a counter-screen artifact; AID 1379; Kinase-Glo luciferase, ATP luminescence, 8 min; Potency, µM (top dose mostly 38.3 µM), without a hit: top-dose activity change, negative = inhibition, actives largely listed as inhibitors; 0.28% of 200,000 active; further: on the % scale 0 is the no-effect control and ±100 the full control effect; nearly all actives have a fitted effect of over 60% in size
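Substrate mix (final 50 mM imidazole pH 7.2, 50 mM KCl, 7 mM MgCl2, 10 uM ATP, 0.01% Tween 20, 0.05% BSA) plus pin-tool compound, then Kinase-Glo detection mix; 8 min ambient, luminescence read.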
FLuc counter – firefly luciferase modulation, counter-screen for miR-21 project; Potency, µM (series often up to 57.5 µM), for the others: top-dose activity change, negative = inhibition, usual class: inhibitors; P08659; AID 588342; 6.9% of 360,000 active; purified FLuc, Km substrates, luminescence inhibition;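 further: plate controls were vehicle for no effect and reference inhibitor for full effect; nearly all actives have a fitted effect of over 55% in size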
Target sequence (P08659 whole entry, looked up): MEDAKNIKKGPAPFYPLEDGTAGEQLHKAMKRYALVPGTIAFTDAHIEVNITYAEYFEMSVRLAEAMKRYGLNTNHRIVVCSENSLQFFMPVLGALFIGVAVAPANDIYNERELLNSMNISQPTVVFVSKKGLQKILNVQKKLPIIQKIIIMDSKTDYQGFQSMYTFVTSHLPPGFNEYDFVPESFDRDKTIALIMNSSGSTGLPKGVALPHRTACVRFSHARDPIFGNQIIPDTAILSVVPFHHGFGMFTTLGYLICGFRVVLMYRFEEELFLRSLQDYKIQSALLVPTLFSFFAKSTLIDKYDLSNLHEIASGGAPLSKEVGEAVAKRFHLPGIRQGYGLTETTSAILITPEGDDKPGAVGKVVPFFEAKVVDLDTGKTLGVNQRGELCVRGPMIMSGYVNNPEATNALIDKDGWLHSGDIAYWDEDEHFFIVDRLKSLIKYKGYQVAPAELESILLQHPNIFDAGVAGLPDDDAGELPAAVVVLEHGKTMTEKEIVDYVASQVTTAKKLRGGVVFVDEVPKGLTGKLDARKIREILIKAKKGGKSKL
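Biochemical qHTS of compounds, final roughly 60 µM downward over six points, against 10 nM purified firefly luciferase using Km concentrations of substrates (10 uM D-luciferin, 10 uM ATP) in Tris acetate pH 7.5 buffer; luminescence output.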
NPC1 promoter act – NPC1 promoter activation. Potency, µM (doses to about 9.22 µM), for the others: at the top dose activation, usual class: activators. 2.4% of 320,000 active. Huh7 NPC1 promoter luciferase reporter, 24 h; further: % of control where 0% means no effect; nearly all actives have a fitted effect of over 60% in size
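Luciferase expression driven by the NPC1 promoter was measured in stably transfected Huh7 cells after a 24 h compound incubation, using a luciferase reagent and a luminescence read.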
The depositor's hits bear a star; ? = inconclusive; / = no result shown; [ ] = another dose, or the depositor's remark. Shown are actives, neighbours in structure and some others; about 7.3% of the full set was active somewhere. The call rests on the fitted dose curve; in most records, active means well fitted curve in the direction sought with a large enough effect; inconclusive means small, poorly fitted or top-dose-only effect, or another doubt; inactive means no such curve, though single readings can be large; an effect the other way counts as inactive or inconclusive. Potency means the concentration at half of the fitted maximal effect.

SMILES	SMN2 splice enh	Rab9 promoter act	ELG1 genotoxic	Luc counter	FLuc counter	NPC1 promoter act
CS(=O)(=O)N1CCN(c2ccc(NC(=O)c3ccc(-c4ccc(Cl)cc4)o3)cc2)CC1	-12%	-12%	12%	-1%	0%	-6%
CCCn1c(SCC(=O)N2CCc3ccccc32)nnc1-c1ccco1	-1%	2%	-5%	11%	-2%	-16%
COC(=O)c1ccccc1NC(=O)c1ccc(-c2ccc(Br)cc2)o1	28%	0.79µM*	1.8µM*	-1%	-7%	10%
CC(=O)Nc1ccc(OCC(O)CN2CCN(c3ccc(Cl)cc3)CC2)cc1 (stereo not drawn)	-49%	-3%	-3%	1%	13%	-1%
Nc1cccc(C(=O)Nc2ccc3nc(-c4cccnc4)[nH]c3c2)c1	-2%	0%	0%	-6%	?	-2%
CC1CN(c2ncnc3c2cnn3-c2ccc(Cl)cc2)CC(C)O1 (stereo not drawn)	?	1µM*	2.1µM*	0%	3µM*	1.1µM*
CN1c2ccccc2C(C)(C)C12C=Nc1c(ccc3ccccc13)O2 (stereo not drawn)	-41%	8%	-2%	-3%	15µM*	-3%
CCOCCOC(=O)c1ccc(NC(=O)C2COc3ccccc3O2)cc1 (stereo not drawn)	/	7%	6%	/	?	8%
COc1ccc(N2CCN(c3ncccc3-c3nc(-c4ccccc4C)no3)CC2)cc1	/	/	/	/	15µM*	/
O=C(CN1CC(c2ccccc2)CC1=O)OCc1cccc(Br)c1 (stereo not drawn)	-7%	6%	5%	-2%	-1%	-1%
CN(C)c1cccc(C(=O)N2CCC(c3ccncc3)CC2)c1	/	/	/	/	-3%	/
Cc1csc(NC(=O)c2cccs2)n1	11µM*	?	?	-19%	?	?
Cc1nc2ccc(NC(=O)Cc3ccccc3F)cc2s1	11µM*	?	8.2µM*	-18%	6.7µM*	2.8µM*
COc1ccc(NC(=O)COC(=O)COc2cccc3c2OC(C)(C)C3)cc1	/	-3%	-3%	/	4%	1%
O=C(CCC(=O)N/N=C/c1cc(Cl)cc(Cl)c1O)NCc1ccccc1	/	-2%	-2%	1%	-16%	1%
O=C(O)c1ccccc1OCc1ccccc1Br	10%	-1%	-4%	2%	-14%	-1%
COc1ccc(C(=O)Nc2ccccc2C(=O)N/N=C/c2cccc3ccccc23)cc1	-60%	?	-9%	5µM*	0.085µM*	?
COc1cccc(CC(=O)Nc2nccs2)c1	2%	-6%	-1%	-2%	-3%	-3%
CC1CCCN(c2ccc([N+](=O)[O-])s2)C1 (stereo not drawn)	6%	0%	16%	-1%	-12%	1%
CC(=O)c1cccc(NC(=O)c2nc3ccccc3n(C)c2=O)c1	23%	/	/	/	3.8µM*	/
COC(=O)c1ccccc1C(=O)N1CCCC(CCC(=O)NCc2ccc(F)c(F)c2)C1 (stereo not drawn)	/	?	?	2%	13µM*	24%
COc1ccccc1Nc1c2c(nc3ccccc13)CCC2	/	-25%	-6%	/	6%	-26%
CN1CCC[C@H](C(=O)OCC(=O)[C@]2(O)CC[C@@H]3[C@H]4CCC5=CC(=O)CC[C@@]5(C)[C@H]4[C@@H](O)C[C@]32C)C1	0%[9.22 µM]	/	/	-1%[7.66 µM]	/	/
Cc1ccc(-c2cc(C(=O)NC3=NCCS3)c3ccccc3n2)cc1C	14µM*	7%	11%	-3%	0.85µM*	1%
CCOc1cc(C(=O)O/N=C(\N)c2ccccn2)cc(OCC)c1OCC	/	4%	-11%	/	?	6%
SMILES	SMN2 splice enh	Rab9 promoter act	ELG1 genotoxic	Luc counter	FLuc counter	NPC1 promoter act
O=C(Nc1cccc2cccnc12)c1ccc(Cl)cc1	/	10%	13%	/	30µM*	7%
Cc1ccc(-c2cn3nc(-c4ccccc4)c(-c4ccccc4)nc3n2)cc1	/	2%	0%	/	-13%	4%
C=C(C)C(C)(C#CCN1CCCC1)OC(C)=O (stereo not drawn)	6%	-6%	-9%	7%	0%	-2%
CCN(CC)CCCNc1ncnc2c1cnn2-c1ccc(C)c(C)c1	/	/	/	/	15µM*	/
CCOC(=O)Nc1nnc(-c2ccc(OC)cc2)s1	18%	?	?	-6%	4.8µM*	21%
O=C(c1ccc(Cl)cc1)c1cnc(Nc2ccccc2Cl)s1	22µM*	1.1µM*	?	-10%	1.5µM*	1.8µM*
Cc1ccc(S(=O)(=O)c2cn(Cc3ccc(F)cc3)c3cc(N4CCCC4)c(F)cc3c2=O)cc1	/	/	/	/	0%	/
